B2AR arrestin: qHTS assay of beta-arrestin-biased ligands of beta2-adrenergic receptor; 0.02% of 330,000 active; beta-arrestin recruitment to beta2AR, cell-based reporter; AID 492947, 2010; Beta-2 adrenergic receptor (Homo sapiens), P07550; Potency, µM (series often up to 46.1 µM), usual class: activators; also: nearly all actives have a fitted effect of over 65% in size
VP16 counter: VP16 counterscreen qHTS for inhibitors of ROR gamma transcriptional activity. Drosophila S2 Gal4-VP16 UAS-luciferase, luminescence, 20 h. Potency, µM (doses to about 53.6 µM), most hits filed as inhibitors. 3.5% of 310,000 active. AID 2546, 2010;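 also: Gal4-VP16 expression switched on by copper sulfate through the metallothionein promoter; nearly all actives have a fitted effect of over 50% in size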
RORgamma inh: qHTS for inhibitors of ROR gamma transcriptional activity; Nuclear receptor ROR-gamma (Mus musculus), P51450; Drosophila S2 Gal4-RORgamma UAS-luciferase reporter, 20 h; Potency, µM (titrated, usually from 53.6 µM), most hits filed as inhibitors; 5.4% of 310,000 active; AID 2551, 2010; also: nearly all actives have a fitted effect of over 60% in size
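Drosophila Schneider cells stably carrying a metallothionein-driven Gal4 DBD–ROR gamma fusion and a UAS-Photinus luciferase reporter were exposed to compound for 1 hr, then induced with copper sulfate (700 uM final) for 20 hr at ambient temperature before luminescence reading.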
NPSR antag: qHTS Assay for Antagonists of the Neuropeptide S Receptor: cAMP Signal Transduction; CHO-NPSR cells, cAMP TR-FRET, antagonist mode; 1% of 220,000 active; Q6W5P4; Potency, µM (series often up to 38.3 µM), hits mostly inhibitors; also: nearly all actives have a fitted effect of over 50% in size
Target sequence (Q6W5P4 whole entry, looked up): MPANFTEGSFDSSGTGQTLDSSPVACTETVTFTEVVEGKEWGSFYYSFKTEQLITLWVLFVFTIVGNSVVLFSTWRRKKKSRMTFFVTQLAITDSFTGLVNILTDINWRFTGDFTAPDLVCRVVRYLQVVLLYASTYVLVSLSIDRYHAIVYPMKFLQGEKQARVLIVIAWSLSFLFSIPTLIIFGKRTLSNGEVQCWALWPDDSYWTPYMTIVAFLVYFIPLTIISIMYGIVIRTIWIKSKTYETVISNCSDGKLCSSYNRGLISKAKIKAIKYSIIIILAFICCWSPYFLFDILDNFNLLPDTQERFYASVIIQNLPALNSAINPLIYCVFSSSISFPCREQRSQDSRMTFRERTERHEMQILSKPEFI
Hits are given with their value; . = inactive; ? = inconclusive; / = not tested or not shown; [ ] = another dose, or the depositor's remark. A selection: hits, their analogues and other compounds. The true share with any hit is near 5.7%. Calls follow the shape of the dose curve; as a rule, active = well fitted curve in the direction sought with a large enough effect; inconclusive = small, poorly fitted or top-dose-only effect, or another doubt; inactive = no such curve, though single readings can be large; an effect the other way counts as inactive or inconclusive.

SMILES	B2AR arrestin	VP16 counter	RORgamma inh	NPSR antag
S=C1NC(c2ccccc2)=NCN1c1ccccc1	.	.	10µM	.
Cc1ccc(-c2nn(-c3ccccc3)cc2C=O)o1	.	?	?	.
COC(=O)[C@@]1(Cc2ccc(OC)cc2)[C@H]2c3cc(C(=O)N4CCCC4)n(Cc4cc(F)c(F)c(F)c4)c3C[C@H]2CN1C(=O)c1ccccc1	/	.	.	/
CN(CC(=O)NC(=O)NCc1ccco1)Cc1nc2ccccc2c(=O)[nH]1	.	3.5µM	1µM	.
COc1ccc(CNC(=S)Nc2ccccc2F)cc1	.	17.8µM	?	/
CC(C)CC(=O)/C(=C/c1ccc(N(C)C)cc1)n1cncn1	.	.	.	/
CC(=O)OCC(=O)[C@@]12OC3(CCCC3)O[C@@H]1C[C@H]1[C@@H]3CCC4=CC(=O)C=C[C@]4(C)[C@@]3(F)[C@@H](O)C[C@@]12C	.	.	8.91µM	3.98µM
O=c1cc(N2CCCCC2)c(-c2ccccc2)n[nH]1	.	.	.	.
COc1cc(OC)cc(C(=O)Nc2nc(CC(=O)NC(C)c3ccccc3)cs2)c1 (stereo not given)	.	/	/	/
CCOc1ccccc1NC(=O)c1nnn(-c2ccc3c(c2)OCCO3)c1N	.	.	?	/
S=C(Nc1ccccc1Cl)N1CCCC1	.	.	.	.
O=C(N/N=C/c1ccccn1)c1ccc(Br)cc1	.	3.2µM	6.3µM	.
CCCC1S/C(=N/N=C/c2cccs2)NC1=O (stereo not given)	.	0.4µM	0.22µM	.
CCn1c(SCC(=O)NCc2ccccc2)nc2c(c1=O)SC(C)C2 (stereo not given)	.	.	.	.
Cc1cccc(C)c1-n1c(C)cc(/C=N/NC(=O)c2ccncc2)c1C	.	2.2µM	1.3µM	.
CC/C(=N\NC(N)=O)c1ccc(OC)c(OC)c1	.	.	.	?
Cc1nn2c(NCc3ccccn3)c3c(nc2c1-c1ccccc1)CCC3	.	0.56µM	0.1µM	.
COc1c(O)ccc(/C=N\NC(=O)c2ccc3c(c2)OCO3)c1[N+](=O)[O-]	.	?	10µM	/
CCOC(=O)C1=NN(C(=O)c2ccc(OC)cc2)C(O)(c2ccc(Cl)cc2)C1 (stereo not given)	.	?	10µM	.
Cc1cc2nc(CCN(C(=S)NCC3CCCO3)C3CCCC3)[nH]c2cc1C (stereo not given)	.	?	12.6µM	?
C/C(=N\NC(=O)CSCc1ccc([N+](=O)[O-])cc1)c1ccccc1O	.	2µM	0.316µM	.
CCOC(=O)C1CCN(C(=O)c2cc3c(ccc4ccccc43)o2)CC1	.	.	.	/
CC1CCN(CCc2nc3cc(NC(=O)COc4ccc(Cl)cc4)ccc3n2C)CC1	.	.	.	/
S=C(NCC1CCCO1)Nc1cccc(Cl)c1 (stereo not given)	.	20µM	16µM	.
Cc1cc(OCC(=O)NC(C)c2ccccc2)ccc1[N+](=O)[O-] (stereo not given)	.	.[10 µM]	.	.
SMILES	B2AR arrestin	VP16 counter	RORgamma inh	NPSR antag
Cc1ccc(-c2cnc3n2CCCCC3)cc1	.	.	3.55µM	.
CC(C)(C)OC(=O)NCCCC1=CC2=CC(=O)C(C)(OC(=O)c3cnc4ccccc4n3)C(=O)C2=CO1 (stereo not given)	/	.	.	/
Cc1cc(C(=O)Nc2nc3c(s2)CCCC3)cs1	.	6.3µM	?	.[7.67 µM]
CC(=O)Oc1ccc(C2(C)CC(C)(C)NC(=S)N2C)c(OC(C)=O)c1 (stereo not given)	.	?	13µM	.
CC1CCN(C(=O)c2cc3c(ccc4ccccc43)o2)CC1	.	10µM	4.47µM	/
C[C@@H](C(=O)NCc1ccccc1)[C@@H]1C[C@@]1(C)[C@@H](NC(=O)OCc1ccccc1)c1ccccc1	.	.	?	.
C/C(=N/NC(=O)c1cccc(C)c1)c1c(O)cc(C)oc1=O	.	3.5µM	?	.
COCC(=O)N1CCC(n2nccc2NC(=O)c2ccccc2OC)CC1	.	.	.	/
Cc1ccc(C2C(C#N)=C(N)Oc3n[nH]c(-c4cccs4)c32)s1 (stereo not given)	.	.	10µM	.
COc1ccc(-n2c(-c3ccc(Br)cc3)n[nH]c2=S)cc1	.	2.51µM	2.24µM	/
CCN(CC)CCNC(=O)c1ccc2c(=O)n(C3CCCC3)c(=S)[nH]c2c1	.	.	.	.
CC(C)c1cc2c(c(O)c1O)[C@@]13CCCC(C)(C)C1CC2OC3=O (stereo not given in full)	.	?	14µM	/
CC(c1ccccc1)n1c(-c2ccncc2)n[nH]c1=S (stereo not given)	.	?	?	.
Cc1ccc(NC(=O)C2CCN(S(=O)(=O)c3ccc4c(c3)C(C)(C)C(=O)N4C)CC2)c(C)c1	.	.	.	/
C=C(C)COc1ccc(-c2nc(N)ncc2-c2ccc(OC)c(OC)c2)c(O)c1	.	.	.	/
CN(C)c1ccc(/C=C/c2ccc3c4ccccc4ccc3[n+]2-c2ccccc2)cc1	.	?	1.4µM	10µM
O=C(NC(=S)Nc1cccc(NC(=O)c2ccc(Cl)cc2Cl)c1)c1cccs1	.	11µM	20µM	.
CCN(CC)c1ccc(C(=O)O)cc1	.	.	.	.
COC(=O)C1=C[C@@H](C(=O)OC)[C@@H]2C3=C(C(=O)[C@@]2(C)NC(=O)c2ccccc2)[C@H](C)[C@@H]2C(=O)N(c4ccccc4)C(=O)[C@@H]2[C@@H]3C1	/	.	.	/
Cc1cc(C)c(S(=O)(=O)N(C2=NCCS2)S(=O)(=O)c2c(C)cc(C)cc2C)c(C)c1	.	.	16µM	?
Cc1cc(C)c2c(N)c(C(=O)c3ccccc3)sc2n1	.	.	.	.
CC(C)(C)c1nc(SCC(=O)NNC(=O)c2ccccc2)c2ccccc2n1	.	.	.	/
CCOC(=O)C1=CN(C(=O)OC(C)(C)C)C(CN2C(=O)COCC2=O)C1 (stereo not given)	/	?	.	/
Cc1cc(C(=O)N/N=C/c2cc(N=Nc3ccccc3)ccc2O)n[nH]1	.	11µM	10µM	.
CCCn1c(-c2ccc(F)cc2)nc2c(N3CCCN(Cc4ccccc4)CC3)nc(C)nc21	/	?	.	/
SMILES	B2AR arrestin	VP16 counter	RORgamma inh	NPSR antag
Cc1ccc(NC(=O)c2ccc(S(=O)(=O)N3CCC(C)CC3)cc2)cc1	.	.	.	.
COc1ccc(C2=Nn3c(nnc3-c3ccc(OC)cc3OC)SC2)cc1	/	.	?	/
O=C(N/N=C/c1ccccn1)c1ccc([N+](=O)[O-])cc1	.	.	.	.
Cc1cccc(NC(=O)CS(=O)(=O)Cc2ccccc2)n1	.	.	.	.
CNC(=S)Nc1ccc([N+](=O)[O-])c(C)c1	.	?	10µM	.
Cc1ccoc1C(=O)Nc1ccc2ccccc2c1	.	?	?	/
Cc1ccc(N(Cc2cc(=O)[nH]c3ccccc23)C(=O)CCl)c(C)c1	.	.	?	/
Cc1ccc2ncccc2c1NS(=O)(=O)c1ccccc1	.	.	?	.
NC(CCC(=O)NC(CCSC(CC(=O)O)C(=O)O)C(=O)NCC(=O)O)C(=O)O (stereo not given)	/	.	.	/
